From PubChem BioAssay AID449739 (Vanderbilt High Throughput Screening Facility, 2010)
About 4,200 (4.2%) of roughly 100,000 compounds were called active.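 How the source made its calls: active means single-dose well whose peak fluorescence ratio is a statistical outlier from its plate by either plate-standardised score or position-corrected B-score; inactive means the rest.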 This excerpt belongs to a sample that is enriched for actives.

target: Voltage-dependent T-type calcium channel subunit alpha-1H (Homo sapiens) (UniProt O95180); assay: Cav3.2 calcium influx blockers – cell-based, Fluo-4 calcium fluorescence, FDSS, MLSMR library, primary screen (AID 449739); details: Cav3.2-expressing cells, at 10 µM, active compounds read low
Sequence (O95180 whole entry, looked up): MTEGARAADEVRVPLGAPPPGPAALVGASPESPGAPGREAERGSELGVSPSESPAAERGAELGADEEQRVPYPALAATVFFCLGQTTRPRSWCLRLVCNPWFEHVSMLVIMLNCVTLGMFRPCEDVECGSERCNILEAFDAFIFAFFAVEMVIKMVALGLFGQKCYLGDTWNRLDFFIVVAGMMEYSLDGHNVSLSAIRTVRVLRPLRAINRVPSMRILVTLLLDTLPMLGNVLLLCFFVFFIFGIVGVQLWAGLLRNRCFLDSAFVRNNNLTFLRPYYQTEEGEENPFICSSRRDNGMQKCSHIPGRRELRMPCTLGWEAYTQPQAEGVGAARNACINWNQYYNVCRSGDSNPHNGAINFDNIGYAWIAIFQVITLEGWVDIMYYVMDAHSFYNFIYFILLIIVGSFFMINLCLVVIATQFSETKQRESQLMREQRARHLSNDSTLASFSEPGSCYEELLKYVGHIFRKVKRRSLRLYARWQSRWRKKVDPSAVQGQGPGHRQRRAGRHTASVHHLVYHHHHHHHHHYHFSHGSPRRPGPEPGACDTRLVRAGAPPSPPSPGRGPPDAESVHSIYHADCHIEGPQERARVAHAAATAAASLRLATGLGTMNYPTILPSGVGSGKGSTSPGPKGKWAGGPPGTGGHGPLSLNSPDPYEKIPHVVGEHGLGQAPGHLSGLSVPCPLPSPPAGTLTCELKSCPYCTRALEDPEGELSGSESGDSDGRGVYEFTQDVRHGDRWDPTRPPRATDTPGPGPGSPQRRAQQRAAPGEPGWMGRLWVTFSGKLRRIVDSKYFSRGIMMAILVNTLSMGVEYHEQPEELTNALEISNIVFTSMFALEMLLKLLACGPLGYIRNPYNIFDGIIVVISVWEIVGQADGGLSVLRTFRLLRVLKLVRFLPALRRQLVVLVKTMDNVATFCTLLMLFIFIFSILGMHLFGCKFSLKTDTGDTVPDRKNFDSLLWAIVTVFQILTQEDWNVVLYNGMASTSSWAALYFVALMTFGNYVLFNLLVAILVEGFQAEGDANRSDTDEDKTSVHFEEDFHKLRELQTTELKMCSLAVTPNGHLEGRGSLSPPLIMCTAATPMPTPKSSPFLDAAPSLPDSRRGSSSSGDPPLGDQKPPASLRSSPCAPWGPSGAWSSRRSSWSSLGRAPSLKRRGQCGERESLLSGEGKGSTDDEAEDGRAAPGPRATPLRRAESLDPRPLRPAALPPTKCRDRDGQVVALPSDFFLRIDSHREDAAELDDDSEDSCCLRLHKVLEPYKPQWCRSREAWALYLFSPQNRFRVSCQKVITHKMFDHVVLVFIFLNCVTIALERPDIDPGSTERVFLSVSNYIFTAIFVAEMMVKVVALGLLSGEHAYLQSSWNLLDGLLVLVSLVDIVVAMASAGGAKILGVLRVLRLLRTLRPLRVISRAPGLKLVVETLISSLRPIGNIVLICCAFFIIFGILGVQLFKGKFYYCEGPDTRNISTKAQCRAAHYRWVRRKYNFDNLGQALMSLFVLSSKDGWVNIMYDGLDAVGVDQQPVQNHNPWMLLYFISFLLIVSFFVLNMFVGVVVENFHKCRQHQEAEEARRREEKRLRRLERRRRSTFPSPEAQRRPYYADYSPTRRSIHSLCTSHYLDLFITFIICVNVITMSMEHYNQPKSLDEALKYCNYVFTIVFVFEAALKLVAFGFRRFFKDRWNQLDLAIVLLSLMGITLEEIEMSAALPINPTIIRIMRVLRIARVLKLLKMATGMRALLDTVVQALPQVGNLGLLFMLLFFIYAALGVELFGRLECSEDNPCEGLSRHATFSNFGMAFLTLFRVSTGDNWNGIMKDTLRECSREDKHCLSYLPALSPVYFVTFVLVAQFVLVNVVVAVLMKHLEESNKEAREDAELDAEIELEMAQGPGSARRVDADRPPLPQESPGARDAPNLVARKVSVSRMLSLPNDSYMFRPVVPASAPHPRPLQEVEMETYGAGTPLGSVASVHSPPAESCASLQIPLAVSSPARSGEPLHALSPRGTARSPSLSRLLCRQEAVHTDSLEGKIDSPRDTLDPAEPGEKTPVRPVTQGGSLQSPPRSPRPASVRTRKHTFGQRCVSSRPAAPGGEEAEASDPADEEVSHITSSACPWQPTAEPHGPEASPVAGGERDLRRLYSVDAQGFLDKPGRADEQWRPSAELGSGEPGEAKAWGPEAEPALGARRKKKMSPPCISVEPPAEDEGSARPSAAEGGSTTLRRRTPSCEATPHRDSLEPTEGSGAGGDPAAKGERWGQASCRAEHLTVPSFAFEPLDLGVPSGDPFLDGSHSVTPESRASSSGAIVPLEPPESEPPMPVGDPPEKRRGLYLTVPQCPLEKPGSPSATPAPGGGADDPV

| Compound | B-score |
| --- | --- |
| Cc1c(C(=O)OC(C)C)sc(NC(=O)c2cccnc2)c1C#N | -2.15 (inactive) |
| CCOC(=O)C1Nc2ccc(C(F)(F)F)cc2C2C=CCC12 (stereo not given) | -0.137 (inactive) |
| COc1ccc(C(F)(F)F)cc1N/C=C\c1nnnn1-c1ccc(C)cc1 | -3.02 (inactive) |
| Cc1cccc(N(C(=O)Cc2cccs2)C(C(=O)NC2CCCC2)c2ccsc2)c1 (stereo not given) | -1.16 (inactive) |
| COc1ccc(-n2c(Cc3cccn3C)nnc2SCC(=O)Nc2cc(C)cc(C)c2)cc1 | -8.52 (active) |
| CCOc1ccc(N(CC(=O)NCc2ccc(OC)cc2)S(=O)(=O)c2c(C)noc2C)cc1 | 0.15 (inactive) |
| C=CCn1c(N)cc(=O)nc1SCC(=O)Nc1cccc2ccccc12 | -0.0155 (inactive) |
| CCOc1ccc2nc(NCCNS(=O)(=O)c3ccccc3)c(C#N)cc2c1 | 0.364 (inactive) |
| Cn1c(=O)c2c(ncn2CC(=O)N2CCN(c3ccccc3)CC2)n(C)c1=O | 0.538 (inactive) |
| CC1(C)CC(=O)C2=C(C1)N=C1SCCC(=O)N1C2c1ccc(C(F)(F)F)cc1 (stereo not given) | -1.88 (inactive) |
| CC(C)(C)NC(=O)NC(=O)COC(=O)CCC1CCCCC1 | -0.871 (inactive) |
| C/C=C(/C)C(=O)O[C@@H]1c2cc3c(c4c2[C@@]2(CO4)C(=O)C(OC)=C(OC)C=C2C[C@@H](C)[C@H]1C)OCO3 | -0.0512 (inactive) |
| Cc1cccc(C(=O)Nc2ccccc2-c2nnn(CC(=O)Nc3ccc4c(c3)OCCO4)n2)c1 | 0.0432 (inactive) |
| COc1ccc(NC(=O)CSc2nc(N)c(-c3ccccc3)c(=O)[nH]2)cc1 | 0.0212 (inactive) |
| CC1CCN(CC(=O)c2c[nH]c3ccccc23)CC1 | -0.109 (inactive) |
| CCCCC(=O)Nc1nc(C)c(-c2csc(Nc3ccc(Cl)cc3)n2)s1 | 0.015 (inactive) |
| COc1ccc(-c2nn(-c3ccccc3)cc2C(=O)Nc2nccs2)cc1OC | -3.24 (inactive) |
| O=C(Cn1cc(C(=O)c2cccs2)c2ccccc21)NCc1cccs1 | -4.4 (active) |
| O=C1c2ccccc2S(=O)(=O)c2cc(N3CCN(c4ccccn4)CC3)ccc21 | 0.804 (inactive) |
| Cc1ccc(/C=N/NC(=O)C(NC(=O)c2ccccc2)c2n[nH]c(=O)c3ccccc23)cc1 (stereo not given) | -4.96 (active) |
| CCn1c(O)c2ccc(C(=O)N=NC(=O)c3cccnc3)cc2c1O | -0.0483 (inactive) |
| CCO[C@H]1OC(C(=O)N2CCN(Cc3ccccc3)CC2)=C[C@@H](c2cn(C(C)=O)c3ccccc23)[C@@H]1CCCO | -1.16 (inactive) |
| CC(C)NC(=O)NCCCCCCS(C)=O (stereo not given) | 0.449 (inactive) |

| Compound | B-score |
| --- | --- |
| CC(C)(C)n1nnnc1C(c1ccc(F)cc1)N1CCN(Cc2ccc3c(c2)OCO3)CC1 (stereo not given) | -3.16 (inactive) |
| O=C(CN1CCN(CC(=O)Nc2ccc3c(c2)OCO3)CC1)Nc1ccc(F)cc1 | 2.27 (inactive) |
| Cc1nc(C)c(-c2csc(NCCc3ccccc3)n2)s1 | -6.45 (active) |
| CN(C(=O)CC(NC(=O)c1ccccc1)(c1ccccc1)c1ccccc1)c1ccccc1 | -8.96 (active) |
| COC(=O)Cn1c2ccc(C)cc2c2nc(C)sc21 | 1.71 (inactive) |
| Cc1nnc(SCC(=O)N2CCc3ccccc3C2)s1 | 0.719 (inactive) |
| Cc1cc(/C=C2/SC(=O)N(CC(=O)OC(C)C)C2=O)c(C)n1C | 0.168 (inactive) |
| CNC(C)C#Cc1ccc2sc3cc(OC)c(OC)cc3c(=O)c2c1 (stereo not given) | -1.08 (inactive) |
| O=C(NC(Nc1nc2ccc([N+](=O)[O-])cc2s1)(C(F)(F)F)C(F)(F)F)c1ccccc1 | -8.17 (active) |
| COc1ccc(C[C@H]2CN3C(=NC[C@H]3C)N2CCNC(=O)CCC2CCCCC2)cc1 | -0.267 (inactive) |
| Clc1cccc(-c2nc3nc4ccccc4nc3n2Cc2ccco2)c1 | -2.21 (inactive) |
| C=CCOC(=O)C1=C[C@@H](c2ccccc2)C[C@@H](OCc2ccc(CO)cc2)O1 | -1.02 (inactive) |
| NC(=O)CC[C@@H]1NC(=O)[C@@H]2CCCN2C(=O)c2cc([N+](=O)[O-])cc(F)c2NCCC[C@@H](C(N)=O)NC1=O | 0.224 (inactive) |
| O=C(COc1ccccc1)NCCc1nc2ccccc2[nH]1 | 0.299 (inactive) |
| CCN(CC)S(=O)(=O)c1cc([N+](=O)[O-])ccc1NNC(=O)Nc1ccccc1 | -4.53 (active) |
| COc1ccc(NC(=O)CCN2CCCC2)c(OC)c1 | 0.0598 (inactive) |
| Cc1ccc(-c2cc(=O)c3ccc(Cl)cc3[nH]2)cc1 | -0.0223 (inactive) |
| CCOC(=O)Cc1csc(NC(=O)CSc2nc(C)cc(=O)[nH]2)n1 | -5.95 (active) |
| CCCC(=O)Nc1nc2ccc(NC(=O)c3cccnc3)cc2s1 | -0.392 (inactive) |
| COc1cccc(N(CC(=O)NC2CCCC2)C(=O)Cn2nnc(-c3ccc(C)cc3)n2)c1 | -4.56 (active) |
| CN(C)/C=C(\C#N)C(=O)c1cccnc1Oc1ccc(F)cc1F | 0.526 (inactive) |
| Cc1ccc(C(C(=O)NC2CCCC2)N(Cc2ccco2)C(=O)CCC(=O)Nc2ccccn2)cc1 (stereo not given) | 0.124 (inactive) |
| COc1ccc(CCNC(=O)CCCCn2c(=O)[nH]c3ccccc3c2=O)cc1OC | 0.545 (inactive) |

| Compound | B-score |
| --- | --- |
| COc1ccc(CCN(C)C(=O)C2CCCN(Cc3ccc(OC)c(OC)c3)C2)cc1OC (stereo not given) | -0.0096 (inactive) |
| O=C(C1=C[C@H](c2ccc(C(F)(F)F)cc2)C[C@H](OCc2ccc(CO)cc2)O1)N1CCN(Cc2ccccc2)CC1 | -0.906 (inactive) |
| O=C(Nc1ccc(Cl)cc1)N1CCc2[nH]c3ccccc3c2C1 | -6.38 (active) |
| O=C(CN1CCN(S(=O)(=O)c2ccc3ccccc3c2)CC1)NC(=O)NC1CCCCC1 | -8.92 (active) |
| COc1cccc(Nc2nnc(SCC(=O)N3CC(C)OC(C)C3)s2)c1 (stereo not given) | -4.05 (active) |
| CC1=C(C)C(=O)OC(C(C)C2CCC3C4CC=C5CC(OC6OC(COC7OC(CO)C(O)C(O)C7O)C(O)C(O)C6O)CC(O)C5(C)C4CCC23C)C1 (stereo not given) | -0.348 (inactive) |
| COc1ccc(CCNC(=O)C2CCN(c3nn4c(=O)cc(C)nc4s3)CC2)cc1OC | 0.351 (inactive) |
| CCc1nnc(SCc2cccc(F)c2)nc1CC | -2.53 (inactive) |
| CCN1CCN(Cc2nc3c(c(=O)n(C)c(=O)n3C)n2CC(=O)c2ccccc2)CC1 | 0.531 (inactive) |
| COC(=O)c1sccc1NC(=O)CCC1CCCC1 | -0.847 (inactive) |
| Cc1ccc(SCC2=NNC(=O)C2)cc1 | -0.242 (inactive) |
| CC(NC(=O)Nc1ccccc1)C(c1cccs1)N1CCN(c2ccccc2)CC1 (stereo not given) | -0.634 (inactive) |
| Cc1ccc(-n2c(C)cc(/C=N/Nc3ccc([N+](=O)[O-])cn3)c2C)c(C)c1 | -3.21 (inactive) |
| O=C(NCCc1ccccc1)/C(=C\c1ccc([N+](=O)[O-])cc1)NC(=O)c1ccccc1 | 0.653 (inactive) |
| CN(c1ccccc1)c1ccc(/C=c2\s/c(=C(/C#N)C(=O)C(C)(C)C)n(Cc3ccco3)c2=O)cc1 | -7.8 (active) |
| COCCCn1c(SCc2cccc(OC)c2)nc2cc(OC)c(OC)cc2c1=N | -0.819 (inactive) |
| CCOc1ccc(NC(=O)CN2CCN(CC(=O)Nc3ccc(OC)cc3)CC2)cc1 | 1.58 (inactive) |
| Nc1c(-c2cccc(Cl)c2)cnn1-c1cccc([N+](=O)[O-])c1 | -4.85 (active) |
| C#CCO[C@@H]1C[C@H](n2cnc3c(=O)[nH]c(NC(=O)C(C)C)nc32)O[C@@H]1CO | 0.0144 (inactive) |
| Cn1nc(C(F)(F)F)c(C(=O)Nc2cccc(C(F)(F)F)c2)c1SCc1ccc(Cl)cc1 | -4.7 (inactive) |
| Cc1ccc(N(CC(=O)Nc2cccc(N(C)S(C)(=O)=O)c2)S(C)(=O)=O)cc1 | 1.01 (inactive) |
| c1cncc(-c2nnc3n2C2(CCCCC2)Cc2ccccc2-3)c1 | 0.419 (inactive) |
| CN1CC(c2ccccc2)C2(COc3ccccc3C2=O)C12C(=O)Nc1ccccc12 (stereo not given) | -2.68 (inactive) |

| Compound | B-score |
| --- | --- |
| CCc1ccc2c(c1)cc(CN(C(=S)Nc1ccccc1Cl)C1CC1)c1nnnn12 | 0.523 (inactive) |
| COc1ccc(C(c2nnnn2C2CCCCC2)N2CCN(c3ccccc3F)CC2)cc1 (stereo not given) | -6.41 (active) |
| COc1ccc(C2/C=C\CN(S(=O)(=O)c3cccs3)CC(=O)N2Cc2ccc(F)cc2)cc1 (stereo not given) | -1.93 (inactive) |
| Cc1ccc(CNC(=O)c2ccc3c(c2)S(=O)(=O)c2ccccc2C3=O)cc1 | 0.00734 (inactive) |
| N#Cc1c(NC(=O)CSc2nc3ccccc3c(=O)n2Cc2ccco2)sc2c1CCCC2 | -5.99 (active) |
| CCOc1cc(C)c(Cl)cc1S(=O)(=O)n1nnc2ccccc21 | -2.51 (inactive) |
| CN1CCN(c2nc3c(c(=O)[nH]c(=O)n3C)n2Cc2cccc3ccccc23)CC1 | 0.465 (inactive) |
| Cn1cnc([N+](=O)[O-])c1Sc1ccccc1 | 0.333 (inactive) |
| COc1ccc(-c2nnn(CC(=O)N(CCO)C(C(=O)NC3CCCC3)c3ccc(F)cc3)n2)cc1 (stereo not given) | -1.11 (inactive) |
| CC1=NN(C(=O)c2ccccc2Br)C(O)(c2cccnc2)C1 (stereo not given) | 0.377 (inactive) |
| COc1ccc(OCC(=O)NN2Cc3ccccc3C2=N)cc1 | 0.0596 (inactive) |
| CCC(CC)C(=O)N1CC(=O)Nc2ccc(Br)cc2C1c1ccccc1 (stereo not given) | -4.79 (active) |
| NS(=O)(=O)c1cccnc1Nc1cccc(Cl)c1 | -0.12 (inactive) |
| COCCNC(=O)c1ccccc1-c1nc(-c2ccccc2Cl)no1 | -0.0406 (inactive) |
| O=C1c2ccccc2NC(c2ccc(-c3cccc(Cl)c3)o2)N1O (stereo not given) | -6.09 (active) |
| CN(C)CCNC(=O)Nc1cccc(Cl)c1Cl | 0.258 (inactive) |
| O=C(CSCc1ccc([N+](=O)[O-])cc1)NCCSCc1ccccc1 | -6.39 (active) |
| O=C(CN1CCCCC1)N1c2ccccc2Sc2ccc(C(F)(F)F)cc21 | -2.51 (inactive) |
| Cc1nnc(SCC(=O)N2CCN(c3ccccc3)CC2)n1-c1ccccc1 | 0.663 (inactive) |
| COc1ccc(Cl)cc1C(=O)NCC#N | 0.746 (inactive) |
| Cc1ccc(-c2nn(-c3ccccc3)cc2/C=N/NC(=O)c2ccc3c(c2)OCO3)cc1 | -3.75 (inactive) |
